The target in assay [1] is Dual specificity protein kinase CLK3 (Homo sapiens) (UniProt P49761). The following applies: at 1 µM.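 Further: each value is the mean inhibition of CLK3.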
For assay [2], the target named is Dual specificity tyrosine-phosphorylation-regulated kinase 1A (Homo sapiens) (UniProt Q13627). The conditions noted are these: at 0.1 µM.
For assay [3] the target is unchanged. The following applies: at 1 µM.
For assay [4], the target named is Dual specificity tyrosine-phosphorylation-regulated kinase 1B (Homo sapiens) (UniProt Q9Y463). The following applies: at 0.1 µM.
Assay [5] has the same target. The following applies: at 1 µM.
Assay [6] deals with T1, Dual specificity tyrosine-phosphorylation-regulated kinase 2 (Homo sapiens) (UniProt Q92630).
T1 sequence (whole entry): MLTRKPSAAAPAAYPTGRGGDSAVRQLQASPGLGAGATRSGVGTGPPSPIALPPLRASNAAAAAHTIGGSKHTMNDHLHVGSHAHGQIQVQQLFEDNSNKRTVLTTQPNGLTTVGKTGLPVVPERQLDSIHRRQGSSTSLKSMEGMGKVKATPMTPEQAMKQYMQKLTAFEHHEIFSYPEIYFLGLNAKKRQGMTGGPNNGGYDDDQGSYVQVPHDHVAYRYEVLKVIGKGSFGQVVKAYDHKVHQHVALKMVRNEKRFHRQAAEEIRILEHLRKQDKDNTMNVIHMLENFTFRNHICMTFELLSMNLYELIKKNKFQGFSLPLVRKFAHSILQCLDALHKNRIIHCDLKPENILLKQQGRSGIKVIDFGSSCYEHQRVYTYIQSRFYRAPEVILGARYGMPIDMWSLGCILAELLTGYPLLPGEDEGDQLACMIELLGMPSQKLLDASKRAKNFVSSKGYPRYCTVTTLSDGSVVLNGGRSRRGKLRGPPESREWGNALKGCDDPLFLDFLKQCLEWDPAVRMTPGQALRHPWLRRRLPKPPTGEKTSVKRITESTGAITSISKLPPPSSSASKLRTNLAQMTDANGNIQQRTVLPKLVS
The conditions noted are these: at 0.1 µM.

Assay [7] addresses T1, Dual specificity tyrosine-phosphorylation-regulated kinase 2 (Homo sapiens). The conditions noted are these: at 1 µM.
Assay [8] addresses Glycogen synthase kinase-3 alpha (Homo sapiens) (UniProt P49840). The following applies: at 0.1 µM.
For assay [9] the target is unchanged. The following applies: at 1 µM.
Assay [10] deals with Glycogen synthase kinase-3 beta (Homo sapiens) (UniProt P49841). The following applies: at 0.1 µM.
The target is the same in assay [11]. The conditions noted are these: at 1 µM.
For assay [12], the target named is Homeodomain-interacting protein kinase 1 (Homo sapiens) (UniProt Q86Z02). The following applies: at 0.1 µM.
Assay [13] shares this target. The following applies: at 1 µM.
Assay [14] concerns the target T2, Homeodomain-interacting protein kinase 4 (Homo sapiens) (UniProt Q8NE63).
T2 sequence (whole entry): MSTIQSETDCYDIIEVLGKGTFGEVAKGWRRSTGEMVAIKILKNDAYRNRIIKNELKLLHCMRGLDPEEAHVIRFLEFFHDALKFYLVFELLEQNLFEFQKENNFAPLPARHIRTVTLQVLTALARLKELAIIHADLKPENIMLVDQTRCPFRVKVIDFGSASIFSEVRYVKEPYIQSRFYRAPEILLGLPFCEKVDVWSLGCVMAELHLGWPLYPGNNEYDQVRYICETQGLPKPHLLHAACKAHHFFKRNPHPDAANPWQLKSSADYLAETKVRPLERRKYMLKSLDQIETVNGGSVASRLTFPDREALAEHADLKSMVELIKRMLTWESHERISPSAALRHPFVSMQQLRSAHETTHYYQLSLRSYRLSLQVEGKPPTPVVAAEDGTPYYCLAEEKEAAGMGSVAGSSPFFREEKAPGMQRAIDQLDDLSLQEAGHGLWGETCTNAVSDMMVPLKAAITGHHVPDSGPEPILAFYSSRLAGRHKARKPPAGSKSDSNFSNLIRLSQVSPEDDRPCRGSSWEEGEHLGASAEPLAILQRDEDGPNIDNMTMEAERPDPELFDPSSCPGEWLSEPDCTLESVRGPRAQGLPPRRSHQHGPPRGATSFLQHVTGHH
The following applies: at 0.1 µM.

For assay [15], the target named is T2, Homeodomain-interacting protein kinase 4 (Homo sapiens). The following applies: at 1 µM.
The target of assay [16] is Mitogen-activated protein kinase 9 (Homo sapiens) (UniProt P45984). The following applies: at 0.1 µM.
Assay [17] has the same target. The following applies: at 1 µM.
The target of assay [18] is Mitogen-activated protein kinase 1 (Homo sapiens) (UniProt P28482). The following applies: at 0.1 µM.
The target is the same in assay [19]. The following applies: at 1 µM.
Assay [20] has as its target Mitogen-activated protein kinase 3 (Homo sapiens) (UniProt P27361). The following applies: at 0.1 µM.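 Further: each value is a mean inhibition figure.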

This note sets out measurements from ChEMBL document CHEMBL1961873, “Compounds: GSK PKIS; Assays: Nanosyn kinase panel” (2012).

Mitogen-activated protein kinase 3 (Homo sapiens), sequence (P27361 whole entry): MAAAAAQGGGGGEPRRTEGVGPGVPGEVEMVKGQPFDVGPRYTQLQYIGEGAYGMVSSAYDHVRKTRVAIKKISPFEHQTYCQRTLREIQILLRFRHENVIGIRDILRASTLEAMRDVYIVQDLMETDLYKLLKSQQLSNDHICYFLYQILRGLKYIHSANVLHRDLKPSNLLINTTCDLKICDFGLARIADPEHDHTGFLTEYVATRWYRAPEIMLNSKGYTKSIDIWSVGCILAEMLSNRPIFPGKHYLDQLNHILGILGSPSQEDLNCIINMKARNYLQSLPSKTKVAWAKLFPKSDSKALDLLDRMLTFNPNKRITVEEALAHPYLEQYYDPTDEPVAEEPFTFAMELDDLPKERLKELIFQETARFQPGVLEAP
Mitogen-activated protein kinase 9 (Homo sapiens), sequence (P45984 whole entry, looked up): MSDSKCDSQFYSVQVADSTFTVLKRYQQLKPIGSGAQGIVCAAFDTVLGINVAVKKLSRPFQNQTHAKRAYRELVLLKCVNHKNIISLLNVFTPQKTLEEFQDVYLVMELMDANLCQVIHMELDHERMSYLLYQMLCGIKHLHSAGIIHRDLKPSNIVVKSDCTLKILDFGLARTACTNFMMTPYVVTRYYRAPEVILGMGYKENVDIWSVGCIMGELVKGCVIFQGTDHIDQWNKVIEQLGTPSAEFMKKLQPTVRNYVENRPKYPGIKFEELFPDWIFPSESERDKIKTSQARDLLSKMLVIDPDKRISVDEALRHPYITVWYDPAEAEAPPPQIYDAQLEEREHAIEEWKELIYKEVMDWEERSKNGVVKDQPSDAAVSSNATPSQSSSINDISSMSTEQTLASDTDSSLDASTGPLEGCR
Dual specificity protein kinase CLK3 (Homo sapiens), sequence (P49761 whole entry, looked up): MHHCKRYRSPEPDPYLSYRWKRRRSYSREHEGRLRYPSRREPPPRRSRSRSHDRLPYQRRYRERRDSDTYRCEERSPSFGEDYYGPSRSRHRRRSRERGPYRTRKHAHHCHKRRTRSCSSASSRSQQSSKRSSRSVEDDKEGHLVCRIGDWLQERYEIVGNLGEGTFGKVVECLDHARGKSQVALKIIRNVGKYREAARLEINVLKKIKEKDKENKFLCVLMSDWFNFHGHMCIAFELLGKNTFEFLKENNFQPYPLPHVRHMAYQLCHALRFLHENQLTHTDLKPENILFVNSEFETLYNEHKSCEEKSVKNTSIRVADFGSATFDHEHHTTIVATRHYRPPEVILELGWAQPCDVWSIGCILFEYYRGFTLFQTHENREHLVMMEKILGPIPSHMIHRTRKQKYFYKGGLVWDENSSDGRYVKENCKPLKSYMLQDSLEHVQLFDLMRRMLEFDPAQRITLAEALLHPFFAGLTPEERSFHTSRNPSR
Mitogen-activated protein kinase 1 (Homo sapiens), sequence (P28482 whole entry): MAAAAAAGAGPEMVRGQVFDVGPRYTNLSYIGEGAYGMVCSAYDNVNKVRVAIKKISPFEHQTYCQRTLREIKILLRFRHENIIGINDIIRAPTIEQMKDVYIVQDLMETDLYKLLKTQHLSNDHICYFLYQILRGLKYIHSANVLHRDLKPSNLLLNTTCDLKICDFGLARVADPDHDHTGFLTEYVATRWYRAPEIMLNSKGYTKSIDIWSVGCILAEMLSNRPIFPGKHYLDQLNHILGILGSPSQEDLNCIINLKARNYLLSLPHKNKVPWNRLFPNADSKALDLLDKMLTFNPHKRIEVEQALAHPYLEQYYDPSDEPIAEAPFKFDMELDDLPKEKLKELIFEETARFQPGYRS
Homeodomain-interacting protein kinase 1 (Homo sapiens), sequence (Q86Z02 whole entry, looked up): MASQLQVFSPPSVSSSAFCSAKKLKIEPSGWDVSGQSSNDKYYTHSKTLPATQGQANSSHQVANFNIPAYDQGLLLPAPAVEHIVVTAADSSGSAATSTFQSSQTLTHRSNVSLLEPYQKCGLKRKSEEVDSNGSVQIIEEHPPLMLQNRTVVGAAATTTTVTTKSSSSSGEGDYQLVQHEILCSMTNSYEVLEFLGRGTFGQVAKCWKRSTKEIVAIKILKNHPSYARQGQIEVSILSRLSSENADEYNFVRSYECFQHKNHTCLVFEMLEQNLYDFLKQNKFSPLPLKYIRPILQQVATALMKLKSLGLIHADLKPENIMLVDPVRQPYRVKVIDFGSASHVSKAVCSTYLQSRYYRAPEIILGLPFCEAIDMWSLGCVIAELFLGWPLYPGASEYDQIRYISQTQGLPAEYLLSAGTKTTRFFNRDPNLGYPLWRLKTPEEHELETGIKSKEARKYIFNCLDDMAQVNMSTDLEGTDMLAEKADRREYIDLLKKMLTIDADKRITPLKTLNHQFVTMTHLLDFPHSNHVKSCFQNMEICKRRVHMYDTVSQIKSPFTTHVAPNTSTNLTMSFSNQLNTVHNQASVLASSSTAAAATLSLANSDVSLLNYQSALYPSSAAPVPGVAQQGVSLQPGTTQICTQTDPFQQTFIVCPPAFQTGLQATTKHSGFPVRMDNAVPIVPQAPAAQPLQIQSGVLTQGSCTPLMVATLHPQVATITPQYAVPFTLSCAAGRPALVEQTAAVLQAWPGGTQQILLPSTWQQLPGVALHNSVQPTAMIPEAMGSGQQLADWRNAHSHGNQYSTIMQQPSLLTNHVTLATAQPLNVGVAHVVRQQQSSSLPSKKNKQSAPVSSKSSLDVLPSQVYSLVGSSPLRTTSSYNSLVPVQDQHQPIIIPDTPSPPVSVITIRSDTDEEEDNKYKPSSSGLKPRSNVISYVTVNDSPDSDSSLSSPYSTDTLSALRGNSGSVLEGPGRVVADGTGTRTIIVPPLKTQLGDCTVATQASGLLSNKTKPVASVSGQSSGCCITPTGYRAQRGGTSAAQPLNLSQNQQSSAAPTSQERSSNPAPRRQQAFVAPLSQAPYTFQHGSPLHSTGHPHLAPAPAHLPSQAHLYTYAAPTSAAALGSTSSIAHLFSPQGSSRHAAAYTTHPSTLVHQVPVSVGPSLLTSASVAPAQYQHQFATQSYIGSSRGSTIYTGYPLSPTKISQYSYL
Dual specificity tyrosine-phosphorylation-regulated kinase 1B (Homo sapiens), sequence (Q9Y463 whole entry, looked up): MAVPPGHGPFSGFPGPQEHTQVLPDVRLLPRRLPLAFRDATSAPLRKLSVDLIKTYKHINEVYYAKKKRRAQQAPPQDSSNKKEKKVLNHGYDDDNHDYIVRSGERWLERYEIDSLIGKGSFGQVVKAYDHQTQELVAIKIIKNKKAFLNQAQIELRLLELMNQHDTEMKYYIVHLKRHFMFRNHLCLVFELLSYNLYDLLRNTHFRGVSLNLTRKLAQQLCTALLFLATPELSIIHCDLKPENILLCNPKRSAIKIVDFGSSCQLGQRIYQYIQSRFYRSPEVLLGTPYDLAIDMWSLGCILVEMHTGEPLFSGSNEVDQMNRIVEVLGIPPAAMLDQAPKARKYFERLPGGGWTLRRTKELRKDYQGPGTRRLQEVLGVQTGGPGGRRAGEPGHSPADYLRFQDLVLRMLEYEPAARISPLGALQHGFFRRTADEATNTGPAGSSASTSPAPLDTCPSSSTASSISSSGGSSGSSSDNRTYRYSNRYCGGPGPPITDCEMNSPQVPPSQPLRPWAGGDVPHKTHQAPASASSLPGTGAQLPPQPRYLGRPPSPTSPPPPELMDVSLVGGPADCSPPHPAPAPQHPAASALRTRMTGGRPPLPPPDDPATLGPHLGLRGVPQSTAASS
Glycogen synthase kinase-3 alpha (Homo sapiens), sequence (P49840 2-483 limits assumed): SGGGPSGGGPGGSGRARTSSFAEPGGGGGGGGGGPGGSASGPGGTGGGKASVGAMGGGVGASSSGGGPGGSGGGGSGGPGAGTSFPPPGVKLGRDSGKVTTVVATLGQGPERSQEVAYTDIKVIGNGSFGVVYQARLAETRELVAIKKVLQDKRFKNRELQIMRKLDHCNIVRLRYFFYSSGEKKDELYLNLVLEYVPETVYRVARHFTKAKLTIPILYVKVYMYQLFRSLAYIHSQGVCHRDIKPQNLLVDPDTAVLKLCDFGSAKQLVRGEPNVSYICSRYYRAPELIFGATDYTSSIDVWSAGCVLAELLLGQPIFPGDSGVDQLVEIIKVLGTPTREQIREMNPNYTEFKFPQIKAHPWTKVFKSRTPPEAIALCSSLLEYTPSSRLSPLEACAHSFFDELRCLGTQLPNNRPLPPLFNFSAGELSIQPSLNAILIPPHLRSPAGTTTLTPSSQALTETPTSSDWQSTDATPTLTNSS
Glycogen synthase kinase-3 beta (Homo sapiens), sequence (P49841 whole entry, looked up): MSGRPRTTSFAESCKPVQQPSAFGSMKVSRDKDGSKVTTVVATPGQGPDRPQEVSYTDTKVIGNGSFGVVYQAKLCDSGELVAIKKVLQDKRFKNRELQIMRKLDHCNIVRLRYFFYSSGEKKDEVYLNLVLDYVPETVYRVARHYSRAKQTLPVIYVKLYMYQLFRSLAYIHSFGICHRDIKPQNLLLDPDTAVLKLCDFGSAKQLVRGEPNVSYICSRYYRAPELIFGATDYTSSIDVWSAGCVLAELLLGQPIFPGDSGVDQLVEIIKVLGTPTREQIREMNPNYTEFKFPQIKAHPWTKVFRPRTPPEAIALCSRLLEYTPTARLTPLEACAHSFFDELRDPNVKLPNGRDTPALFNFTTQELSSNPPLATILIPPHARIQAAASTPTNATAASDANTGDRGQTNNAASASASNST

On to `Cc1cc(-c2ccccn2)cc(C)c1/C=C/c1cncc(-c2nn[nH]n2)c1`, for which the inhibition in assay [1] amounted to 0.95%; in [2], 2.5%; in assay [3], 1.98%; in assay [4], 2.58%; in assay [5] it was 4.24%; in [6], 3.69%. For the same molecule, the inhibition in assay [7] stood at 4.85%; in assay [8], 5.73%; in assay [9], 12.5%; in [10] it was 5.72%; in [11], 13.7%; in assay [12] it was 1.03%. In addition, the inhibition in [13] was determined as 5.14%; in assay [14], 1.94%; in assay [15], 7.19%; in assay [16], 5.13%; in [17], 9.24%; in assay [18], 4.92%. For the same molecule, the inhibition in assay [19] is 7.24%; in assay [20] it was 5.71%.

For the molecule `OCc1ccc(-c2nc(-c3ccccn3)c(-c3ccc4c(c3)OCO4)[nH]2)cc1`, the inhibition amounted to 2.95% in assay [1]; 1.82% in assay [2]; 4.86% in assay [3]; 0.33% in assay [4]; 0.97% in assay [5]; 2.62% in [6]. Also, the inhibition turned out to be 3.63% in assay [7]; 2.15% in [8]; 4.5% in [9]; 2.21% in [10]; 3.44% in assay [11]; 0.23% in assay [12]. The inhibition worked out at 4.92% in assay [13]; 1.72% in assay [14]; 0.79% in assay [15]; 2.15% in assay [16]; 5.14% in assay [17]; 5.49% in [18]. The values for the inhibition in assay [19] and in assay [20] were 3.7% and 3.56%, respectively.

With `NS(=O)(=O)c1cccc(-c2cc3ccncc3cc2OCc2ccccc2)c1`, the inhibition in assay [1] worked out at 3.46%; in assay [2] it was 3.42%; in [3], 5.5%; in [4], 0.3%; in assay [5], 2.52%; in assay [6] it was 3.59%. In addition, the inhibition in assay [7] was 3.57%; in [8], 1.97%; in assay [9], 4.81%; in assay [10] it was 0.8%; in assay [11] it was 3.55%; in assay [12] it was 1.1%. Besides, the inhibition in assay [13] turned out to be 6.53%; in assay [14], 1.76%; in [15], 8.61%; in assay [16], 0.94%; in assay [17] it was 3.75%; in assay [18], 4.71%. Further, the inhibition amounted to 5.84% in [19] and 4.25% in assay [20].

With `CN(c1ccc(NC(=O)Nc2ccc(OC(F)(F)F)cc2)cc1)c1ccnc(Nc2cccc(S(N)(=O)=O)c2)n1`, the inhibition was 1.99% in assay [1]; 1.32% in assay [2]; 1.5% in assay [3]; -2.14% in assay [4]; -0.44% in [5]; 2.23% in assay [6]. In addition, the inhibition in assay [7] was found to be 3.14%; in assay [8], 2.09%; in assay [9], 9.4%; in [10], 0.92%; in assay [11], 13.6%; in [12], 1.06%. In addition, the inhibition in assay [13] was 34%; in [14], 62.4%; in assay [15], 83.6%; in [16], 1.46%; in assay [17] it was 3.15%; in assay [18] it was 4.33%. Besides, the figures for the inhibition in [19] and in [20] were 3.93% and 2.67%, respectively.

With `Cc1ccc2c(c1)/C(=N/Nc1ccc(S(N)(=O)=O)cc1)C(=O)N2`, the inhibition in assay [1] is -0.91%; in assay [2], -1.04%; in assay [3] it was 2.94%; in assay [4], -1.01%; in assay [5] it was 1.94%; in assay [6], 0.43%. Further, the inhibition in assay [7] is -0.62%; in assay [8] it was 4.1%; in assay [9], 31.3%; in assay [10] it was 1.9%; in assay [11], 23.7%; in assay [12] it was -4.8%. Besides, the inhibition in assay [13] was 0%; in assay [14], -2.11%; in [15], -0.65%; in assay [16], 2.38%; in assay [17], 1.49%; in assay [18] it was -0.67%. In addition, the figures for the inhibition in assay [19] and in [20] were 2.7% and 2.34%, respectively.

Consider `Nc1nccc(C#Cc2cncnc2Nc2ccc(OCc3cccc(F)c3)c(Cl)c2)n1`, for which the inhibition in [1] stood at 3.1%; in assay [2], 3.44%; in [3] it was 10.8%; in assay [4], 1.71%; in assay [5], 4.87%; in [6], 3.08%. The inhibition in assay [7] was 4.89%; in [8], 4.01%; in assay [9], 14.3%; in [10] it was 2.94%; in assay [11] it was 10.5%; in assay [12], -0.05%. In addition, the inhibition was 6.94% in assay [13]; 4.23% in assay [14]; 8.43% in [15]; 3.97% in [16]; 4.23% in assay [17]; 3.54% in assay [18]. In addition, the inhibition in assay [19] was found to be 4.87%; in assay [20] it was 1.83%.
